A short description of test [1]: hESC survival regulators, cell-based (AID 493140; call rule not given here;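 further: cells exposed to compounds for four days before counting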). As to conditions: human embryonic stem cell survival screen; stronger effect = higher value.
A short description of test [2]: sensitizers of A549 cells to miR-34 induction, primary screen, imaging, A549 dox-inducible miR-34, nuclei and caspase counts (AID 1347080). Conditions: A549 miR-34 inducible, Hoechst nuclei count, 48 h.
For test [3], the target named is ATP-dependent translocase ABCB1 (Homo sapiens) (UniProt P08183). Description: MDR1 (ABCB1) efflux transporter inhibition, cell-based (AID 377; in the data active means fluorescence slope change above about 50%). As to conditions: MDR1-expressing cells, fluorescent substrate accumulation slope; stronger effect = higher value; concentration not given here.
A short description of test [4]: liver-stage malaria parasite growth inhibition, primary screen, cell-based, HepG2, luciferase luminescence, HepG2 viability (AID 624349; in the data active means parasite load remaining mostly below about 12%, no sharp cut-off; inactive means mostly above about 10%;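 further: 100% = mean of DMSO negative control wells on the same plate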). Conditions: P. berghei liver stage in HepG2, luciferase luminescence, concentration not given here; parasite load remaining: stronger effect = lower value; viability: measured here: HepG2 viability without parasites.
[5] abbreviates: stronger effect = lower value, cell number ratio, induced over uninduced.
The mark [6] stands for this setting: measured here: relative caspase fold change +Dox/-Dox.
Setting [7] is: measured here: total cells with miR-34 induction, stronger effect = lower value.
The mark [8] stands for this setting: measured here: total cells without miR-34 induction.

“And” between values parts separate entries of the source, which are not always exact repeats. Identical values can stand only once. Inconclusive results are not listed. The source made the active and inactive calls.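 How the source made its calls, unless noted: active means compounds whose cell count with miR-34 switched on is under 0.7 times the count with it off; inactive means the rest.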

Sequence of ATP-dependent translocase ABCB1 (Homo sapiens) (P08183 whole entry, looked up): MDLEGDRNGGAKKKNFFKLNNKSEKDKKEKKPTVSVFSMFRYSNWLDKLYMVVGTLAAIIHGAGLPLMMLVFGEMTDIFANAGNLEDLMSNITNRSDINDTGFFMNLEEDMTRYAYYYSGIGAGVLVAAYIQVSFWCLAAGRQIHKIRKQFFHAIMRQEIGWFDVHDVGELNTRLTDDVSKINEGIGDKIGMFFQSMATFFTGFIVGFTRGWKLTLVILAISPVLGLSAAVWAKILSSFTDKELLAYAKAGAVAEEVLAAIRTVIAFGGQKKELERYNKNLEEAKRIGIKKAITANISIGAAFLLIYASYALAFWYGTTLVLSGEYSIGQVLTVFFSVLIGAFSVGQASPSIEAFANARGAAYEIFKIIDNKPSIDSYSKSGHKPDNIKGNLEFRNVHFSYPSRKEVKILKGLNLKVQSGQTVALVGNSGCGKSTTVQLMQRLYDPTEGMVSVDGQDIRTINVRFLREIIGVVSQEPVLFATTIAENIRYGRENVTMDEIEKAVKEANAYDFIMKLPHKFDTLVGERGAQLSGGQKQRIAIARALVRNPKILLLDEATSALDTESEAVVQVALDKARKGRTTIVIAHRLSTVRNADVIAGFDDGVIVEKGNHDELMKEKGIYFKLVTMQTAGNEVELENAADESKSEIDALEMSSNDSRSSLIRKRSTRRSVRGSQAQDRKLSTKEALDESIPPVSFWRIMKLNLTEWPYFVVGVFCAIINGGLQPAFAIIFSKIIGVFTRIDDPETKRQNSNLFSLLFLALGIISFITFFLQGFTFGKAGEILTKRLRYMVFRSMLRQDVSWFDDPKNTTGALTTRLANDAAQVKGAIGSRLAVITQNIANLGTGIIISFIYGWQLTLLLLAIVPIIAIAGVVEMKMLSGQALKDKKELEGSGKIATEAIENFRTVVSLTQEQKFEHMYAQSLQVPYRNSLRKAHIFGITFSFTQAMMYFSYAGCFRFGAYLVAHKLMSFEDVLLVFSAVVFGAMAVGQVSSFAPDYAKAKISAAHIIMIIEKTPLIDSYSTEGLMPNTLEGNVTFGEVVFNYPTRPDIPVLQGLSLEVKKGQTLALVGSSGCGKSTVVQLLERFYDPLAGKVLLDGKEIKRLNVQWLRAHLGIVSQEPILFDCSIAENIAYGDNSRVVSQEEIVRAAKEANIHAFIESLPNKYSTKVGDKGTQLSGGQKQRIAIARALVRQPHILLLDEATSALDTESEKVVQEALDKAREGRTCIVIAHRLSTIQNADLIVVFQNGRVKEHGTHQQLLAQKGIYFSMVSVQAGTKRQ

For `CCCCCCCC/C=C\CCCCCCCC(=O)OC[C@@H](O)COP(=O)(O)O`, the survival in test [1] was 57.2 (inactive). In addition, the fold change was 0.957 (inactive) and 0.893 (inactive) in test [2] (setting [5]); 1.42 and 0.522 in test [2] (setting [6]). Besides, the cell count is 6370 and 5350 in test [2] (setting [7]); 6660 and 5990 in test [2] (setting [8]).
For `CCCCCCCCCCCCCCCCCCOC[C@H](COP(=O)([O-])OCC[N+](C)(C)C)OC(C)=O`, in test [1], the survival is 83.4 (inactive). Also, the fold change in test [2] (setting [5]) was 0.968 (inactive) and 1 (inactive); in test [2] (setting [6]), 1.1 and 0.859. The cell count is 5740 and 5730 in test [2] (setting [7]); 5930 and 5720 in test [2] (setting [8]).
Usually viability stands for a read-out of living cells in per cent, often relative to untreated cells. Turning to `COc1c(O[C@@H]2O[C@H](CO)[C@@H](O)[C@H](O)[C@H]2O)cc2c(c1OC)-c1ccc(SC)c(=O)cc1C(NC(C)=O)CC2` (some centres undefined), the fluorescence slope change in test [3] was 56.6% (active). Further, in test [1], the survival is 8.17 (inactive). Besides, the parasite load remaining in test [4] is 68.6% (inactive) and 75.2% (inactive). Also, the viability in test [4] was 120% and 78%. For the same molecule, the fold change was 0.892 (inactive) in test [2] (setting [5]) and 1.15 in test [2] (setting [6]). Moreover, the cell count was found to be 8970 in test [2] (setting [7]) and 10100 in test [2] (setting [8]).
`CCCCCC(O)/C=C/C=O` (centres undefined): the survival in test [1] is 101 (inactive). Also, the fold change is 0.954 (inactive) in test [2] (setting [5]) and 1.27 in test [2] (setting [6]). Further, the cell count in test [2] (setting [7]) worked out at 5280; in test [2] (setting [8]) it was 5530.
The matching figures for `C=C1C(c2ccc(C)cc2)=CCc2cc(C)cc(C)c21`: 98.5 (inactive), 0.866 (inactive), 0.886, 1920 and 2210.
The matching figures for `CCCCC/C=C\C[C@@H](O)/C=C/C=C/C=C\[C@@H](O)CCCC(=O)O`: 102 (inactive), 0.993 (inactive), 1.34, 6200 and 6240.
The matching figures for `CCCCC[C@H](O)/C=C/[C@@H]1[C@@H](C/C=C\CCCC(=O)O)[C@H]2CO[C@@H]1C2`: 104 (inactive), 0.992 (inactive), 1.22, 5990 and 6040.
For `c1ccc2c(c1)CCCc1cc(NCCN3CCOCC3)nnc1-2`, the fluorescence slope change in test [3] was 77.5% (active). For the same molecule, the survival in test [1] is 2.75 (inactive). The parasite load remaining in test [4] is 74.6% (inactive) and 80.6% (inactive). Moreover, the viability in test [4] is 105% and 79%. For the same molecule, the fold change was 0.801 (inactive) in test [2] (setting [5]) and 2.12 in test [2] (setting [6]). The cell count in test [2] (setting [7]) is 7290; in test [2] (setting [8]), 9100.
In the case of `CCCCC[C@H](O)/C=C/[C@@H]1[C@@H](CCCCCCC(=O)O)[C@@H](O)C[C@H]1O`, in test [1], the survival is 96.8 (inactive). For the same molecule, the fold change is 0.91 (inactive) and 0.991 (inactive) in test [2] (setting [5]); 1.19 and 1.15 in test [2] (setting [6]). In addition, the cell count is 5960 and 6030 in test [2] (setting [7]); 6550 and 6090 in test [2] (setting [8]).
With `CCCCCCCCCCCCCCCCOCC(CO)OC(C)=O` (centres undefined), the survival in test [1] is 63.3 (inactive). Also, the fold change in test [2] (setting [5]) was 0.942 (inactive); in test [2] (setting [6]), 1.66. Moreover, the cell count in test [2] (setting [7]) was found to be 5510; in test [2] (setting [8]), 5840.
With `CCOCCOCCOCCOCCOCCOCCOCCOCCOCCO` (tested in a mixture with another compound), the parasite load remaining in test [4] was 30.7% (inactive). The viability in test [4] was 102%. Further, the fold change in test [2] (setting [5]) is 0.959 (inactive); in test [2] (setting [6]), 1.63. The cell count turned out to be 11300 in test [2] (setting [7]) and 11800 in test [2] (setting [8]).
For `OCCN1C[C@@H](O)[C@@H](O)C(O)C1CO` (some centres undefined), in test [4], the parasite load remaining was 147% (inactive) and 57.2% (inactive). In addition, the viability in test [4] was 86.4% and 111%. For the same molecule, the fold change was 0.903 (inactive) in test [2] (setting [5]) and 5.56 in test [2] (setting [6]). The results for the cell count in test [2] (setting [7]) and in test [2] (setting [8]) were 12600 and 14000, respectively.
Consider `S=C(NC1CCCCC1)N1CCC(C2C=NC=N2)CC1` (centres undefined), for which the survival in test [1] was 6.25 (inactive). For the same molecule, the parasite load remaining in test [4] is 49.2% (inactive). The viability in test [4] was 96.4%. Further, the fold change in test [2] (setting [5]) was 0.857 (inactive); in test [2] (setting [6]), 1.52. Also, the cell count in test [2] (setting [7]) was 8240; in test [2] (setting [8]), 9620.
With `COc1cc2c(cc1OC)-c1[nH]nc(Nc3cccc(F)c3)c1C2`, the parasite load remaining in test [4] is 37% (inactive). Besides, in test [4], the viability was 81.5%. Also, the fold change in test [2] (setting [5]) was 1.05 (inactive); in test [2] (setting [6]), 1.72. Besides, the values for the cell count in test [2] (setting [7]) and in test [2] (setting [8]) were 1160 and 1100, respectively.
As for `CCCCC[C@H](O)CC[C@H]1[C@H](O)CC(=O)[C@@H]1CCCCCCC(=O)O`, the survival in test [1] is 89 (inactive). The fold change in test [2] (setting [5]) is 0.898 (inactive) and 0.911 (inactive); in test [2] (setting [6]), 0.955 and 1.31. Further, the cell count is 5150 and 5260 in test [2] (setting [7]); 5740 and 5770 in test [2] (setting [8]).
Take `COc1ccc2c3c([nH]c2c1)[C@H]1C[C@H]2[C@H](C[C@@H](O)[C@H](OC)[C@H]2C(=O)O)CN1CC3`: the survival in test [1] was 7.42 (inactive). In addition, the parasite load remaining in test [4] was 113% (inactive). Also, the viability in test [4] was 75.4%. The fold change in test [2] (setting [5]) was 0.96 (inactive); in test [2] (setting [6]) it was 0.581. Moreover, the cell count in test [2] (setting [7]) amounted to 9000; in test [2] (setting [8]), 9370.
Take `CCOC(=O)[C@H](CCc1ccccc1)N[C@@H](C)C(=O)N1C(C(=O)O)C[C@@H]2CCC[C@@H]21` (some centres undefined): the survival in test [1] is 13.5 (inactive). In test [4], the parasite load remaining is 66.3% (inactive). In addition, in test [4], the viability turned out to be 72.7%. Also, the fold change in test [2] (setting [5]) is 0.971 (inactive); in test [2] (setting [6]) it was 0.659. The cell count worked out at 9850 in test [2] (setting [7]) and 10100 in test [2] (setting [8]).
For the molecule `C[N+]1(C)CCC[C@H]1C(=O)[O-]`, in test [1], the survival is 11.7 (inactive). Moreover, the parasite load remaining in test [4] was 174% (inactive) and 67% (inactive). In addition, in test [4], the viability was 106% and 78.6%. Further, the fold change in test [2] (setting [5]) was 0.876 (inactive); in test [2] (setting [6]) it was 1.44. The cell count was found to be 8860 in test [2] (setting [7]) and 10100 in test [2] (setting [8]).
Regarding `Clc1cnccn1`, the survival in test [1] is 4.25 (inactive). For the same molecule, the parasite load remaining in test [4] was 81.6% (inactive). Further, the viability in test [4] was determined as 71.5%. Also, the figures for the fold change in test [2] (setting [5]) and in test [2] (setting [6]) were 0.949 (inactive) and 0.524, respectively. Moreover, the figures for the cell count in test [2] (setting [7]) and in test [2] (setting [8]) were 9270 and 9770, respectively.
In the case of `CCCCCCCCCCCCCCC(F)C(=O)O` (centres undefined), the survival in test [1] was 81.6 (inactive). In addition, the fold change was 0.989 (inactive) and 1.01 (inactive) in test [2] (setting [5]); 1.15 and 0.824 in test [2] (setting [6]). Further, the cell count is 6040 and 6340 in test [2] (setting [7]); 6110 and 6280 in test [2] (setting [8]).
